From PubChem BioAssay AID504444 (National Center for Advancing Translational Sciences (NCATS), 2011)
The whole screen tested about 360,000 compounds, of which about 7,500 (2.1%) were called active. Another 20% or so got no clear call; they are omitted. The full list was thinned out, with actives kept by preference. Unmarked numbers belong to inactive results. Calls come from the whole dose curve; as a rule, active = well fitted inhibition curve with a large enough effect; inconclusive = small, poorly fitted or top-dose-only effect, or effect the other way; inactive = flat fitted curve, though single readings scatter.

Assay: Nrf2 qHTS screen for inhibitors; note: nearly all actives have a fitted effect of over 60% in size
Conditions: A549 ARE-Fluc reporter, luciferase luminescence, 18-24 h; series mostly up to 46 µM; activity change, negative = inhibition: at the top concentration
Summary of the method: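 Concentration-response testing used A549 ARE_Fluc cells at 5000 cells/well. Following an 18-24 h compound incubation, viability was read by fluorescence (Ex 405/Em 525) and luciferase output by luminescence.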
% is set by controls: 0 for no effect and ±100 for the full control effect; potency is the fitted concentration of half-maximal effect.

| SMILES | activity change, negative = inhibition | Potency |
| --- | --- | --- |
| CC(=O)Nc1cccc(/C(C)=N/NC(=O)c2c(-c3ccccc3Cl)noc2C)c1 |  | 9.2 µM (active) |
| O=C(c1ccc2c(=O)n(Cc3ccco3)c(=S)[nH]c2c1)N1CCCC1 | -26.7% |  |
| COc1ccc(C(=O)NNC(=S)NC(=O)c2ccccc2[N+](=O)[O-])cc1 | -1.05% |  |
| COc1cc(F)c(S(=O)(=O)N2CCCN(S(=O)(=O)c3ccc(N)cc3)CC2)c(F)c1 | -10% |  |
| NS(=O)(=O)c1ccc(CCNC(=O)Nc2ccc(Cl)cc2)cc1 | -19.8% |  |
| CC(C)Cn1c(-c2ccc(S(=O)(=O)N3CCOCC3)cc2)csc1=Nc1cc(Cl)ccc1Cl | -3.88% |  |
| CC[C@]12c3[nH]c4cc(CCC(=O)N(C)C)ccc4c3CCN1C(=O)[C@@H](CC(=O)NCCCn1ccnc1)C[C@@H]2C(=O)N1CCN(C(=O)C2CC2)CC1 | 2.04% |  |
| CCN(CC)S(=O)(=O)c1ccc(C(=O)N=c2sc3cccc(OC)c3n2C)cc1 | 8.13% |  |
| Cc1c(CN2CC[C@@H](N3CCN(c4ccccn4)CC3)[C@H](O)C2)[nH]c2ccc(F)cc12 | -6.24% |  |
| CCCCN(CC)CCCNC(=O)CS(=O)(=O)Cc1nc(-c2cccc(OC)c2)oc1C | 15.6% |  |
| CN(CCc1ccccc1)C(=O)c1cccc(NC(=O)Cc2cccc(NC(=O)C3CCCN(C(=O)CCc4ccccc4)C3)c2)c1 (centres undefined) |  | 23.1 µM (active) |
| CC1=C(C(N)=O)C(c2ccc(Br)cc2)n2ncnc2N1 (centres undefined) | -20% |  |
| CC(C)=C1SC(N2CCN(c3ccc(C)c(Cl)c3)CC2)=NC1=O | -13.3% |  |
| COCC(=O)N(C)[C@H]1C[C@H]2c3cc(Oc4ccccc4C)ccc3CCN2C(=O)[C@H]1[C@H](C)O | 0.467% |  |
| COc1ccc(C(=O)OCC(=O)c2ccc(C)c(S(=O)(=O)N3CCOCC3)c2)cc1OC |  | 20.6 µM (active) |
| O=C(NNC(=O)c1ccc(-c2ccccc2)cc1)Nc1ccccc1 | 26.6% |  |
| CCOc1ccccc1NC(=O)c1ccc2c(c1)CCN2S(=O)(=O)c1ccc(C)cc1 | 14.1% |  |
| COc1ccc(C)cc1NC(=O)COCc1cc(-c2cccs2)on1 | -15.1% |  |
| CCOCCOC(=O)C1=C(C)NC(=O)NC1c1ccc2c(c1)OCO2 (centres undefined) | -4.03% |  |
| O=C(CN1CCN(c2nc(-c3ccccc3)cs2)CC1)NCc1ccc2c(c1)OCO2 |  | 23.1 µM (active) |

| SMILES | activity change, negative = inhibition | Potency |
| --- | --- | --- |
| Cc1ccc(SCC(=O)N2CCN(c3ccc(F)cc3)CC2)cc1 | -9.47% |  |
| COc1cccc(-c2nc(CS(=O)(=O)CC(=O)N3CCN(c4cc(C)ccc4C)CC3)c(C)o2)c1 |  | 2.59 µM (active) |
| COc1ccc(C)cc1S(=O)(=O)N1CCN(S(=O)(=O)c2cc(C(=O)O)ccc2C)CC1 | 4.87% |  |
| O=C(CSc1nc2ccccc2c(=O)n1CCCO)N1CCc2ccccc21 |  | inactive |
| Cn1c(Cc2cccc3ccccc23)nnc1SCC(=O)N1CCN(c2cccc(Cl)c2)CC1 |  | 10.3 µM (active) |
| COc1cccc(CNC(=O)CN2C(=O)NC(Cc3ccccc3)(c3ccccc3)C2=O)c1 (centres undefined) | 0.418% |  |
| CCOC(=O)N1CCC(NC(=O)c2cnn(-c3cccc(C)c3)c2C2CCN(C(=O)OC(C)(C)C)CC2)CC1 | 11.3% |  |
| CCN(CC)c1nc(C#N)nc(OC)n1 | -16.4% |  |
| Cc1cccc(N2CCN(C(=O)CCS(=O)(=O)c3ccc4c(c3)NC(=O)C(C)S4)CC2)c1C (centres undefined) |  | 2.59 µM (active) |
| NC(=O)CC(NC(=O)Cc1ccc(Br)cc1)c1ccc(NC2CC3CCC2C3)c([N+](=O)[O-])c1 (centres undefined) |  | 18.4 µM (active) |
| COc1ccc(CNC(=O)CSCc2nc(-c3ccccc3F)oc2C)cc1 | -4.11% |  |
| Cc1c(Cl)cccc1NC(=O)CCS(=O)(=O)c1ccc2c(c1)oc(=O)n2C | -4.02% |  |
| Cc1sc2nc(CC(N)=O)[nH]c(=O)c2c1-c1ccccc1 | 1.14% |  |
| Cc1ccc(CNC(=O)c2cc(-c3ccccc3C)n(CC3CC(c4cccc([N+](=O)[O-])c4)=NO3)n2)cc1 (centres undefined) | -13.2% |  |
| CCc1ccc(CN(C)C(=O)CCc2nnc(-c3ccc(-c4ccccc4)cc3)o2)nc1 |  | 18.4 µM (active) |
| CCC(=O)N1CCc2cc(S(=O)(=O)NC(C(=O)Nc3ccc(C(C)=O)cc3)C(C)C)ccc21 (centres undefined) | 13.1% |  |
| CCC(C)N1C(=O)S/C(=C/c2ccc(Sc3nc4ccccc4[nH]3)o2)C1=O (centres undefined) |  | 0.731 µM (active) |
| NCCCNC(=S)NCCCN(Cc1ccc(Cl)cc1)c1ccc(Br)cn1 | 22.6% |  |
| COc1cccc(NC(=O)c2ccc(S(=O)(=O)N(C)C)cc2)c1 | -11.6% |  |
| Cc1ccc(C)c(Cn2c(C)c(CNCc3ccc(F)cc3)c(C(=O)O)c2C)c1 | -8.89% |  |

| SMILES | activity change, negative = inhibition | Potency |
| --- | --- | --- |
| Cc1ccc(C(=O)OCC(=O)N2CCCCCC2)cc1S(=O)(=O)N1CCOCC1 | 8.03% |  |
| Oc1ccc(/C=C/c2c(F)cccc2F)c2cccnc12 | 1.37% |  |
| CC(=O)c1ccc(NC(=O)c2nc3nc(C)cc(C(F)F)n3n2)cc1 | 9.64% |  |
| Oc1ccccc1N1CCN(c2ncnc3sc(-c4ccccc4)cc23)CC1 | -16.1% |  |
| O=C(c1ccc(F)cc1)N1CCCC(c2nc(-c3cccs3)no2)C1 (centres undefined) | 11.9% |  |
| COc1ccc(CNC(=O)CS(=O)Cc2nc(-c3cccc(C)c3)oc2C)cc1 (centres undefined) | -4.99% |  |
| O=C1OCC2=C1C(c1ccc(Cl)cc1)c1cc3c(cc1O2)OCO3 (centres undefined) | -8.02% |  |
| Cc1ccc(CNC(=O)Cn2cnc3c(NCc4ccccc4)ncnc32)o1 | -7.86% |  |
| O=C(CCCC(=O)N1CCN(c2cccc(Cl)c2)CC1)c1ccccc1 | -13.1% |  |
| COc1ccccc1N1CCN(CCCNC(=O)c2cnn(-c3ccccc3Cl)c2C2CCN(C(=O)OC(C)(C)C)CC2)CC1 | -16.8% |  |
| O=C(c1ccncc1)N1CCN(S(=O)(=O)c2cc(C(F)(F)F)cc(C(F)(F)F)c2)CC1 | -0.0458% |  |
| CCOc1ccc(S(=O)(=O)c2cn(Cc3ccccc3)c3ccc(OCC)cc3c2=O)cc1 | 2.51% |  |
| O=C(COc1ccccc1F)NNC(=O)c1cc(Br)ccc1Cl | 2.26% |  |
| COc1cccc2c(C)c(C(=O)O)[nH]c12 |  | 20.6 µM (active) |
| CC(=O)c1c(C)[nH]c(C(=O)OCC(=O)Nc2sc3c(c2C#N)CCCC3)c1C |  | 18.4 µM (active) |
| CCN(CC)S(=O)(=O)c1ccc(N2CCOCC2)c(NC(=O)C(C)Oc2ccc(F)cc2)c1 (centres undefined) | -0.342% |  |
| O=C(Nc1cccc(S(=O)(=O)N2CCOCC2)c1)C12CC3CC(CC(C3)C1)C2 | 1.01% |  |
| CCN1CCN(c2cc(C)c3cc(NC(=O)c4cc(Cl)ccc4OC)ccc3n2)CC1 | 12% [at 9.27 µM] |  |
| O=C(Nc1cccc(NC(=O)c2cccc(F)c2)c1)c1ccccc1 | -21.7% |  |
